Assay results published in PubChem BioAssay AID493167 (Broad Institute, 2011).
Activity calls are given as the source filed them.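 How the source made its calls: active means signal falls and fitted half-maximal concentration is at most ten times the sample's top valid dose; inconclusive means flat fit with 30 to 70% inhibition, or poor fit; inactive means change in the rising direction, plus the rest.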

test system: LuxS (S-ribosylhomocysteine lyase), bacterial; assay: LuxS enzyme inhibitors, dose response, biochemical, dry powder, set 3, absorbance (AID 493167); conditions: purified Co-LuxS, SRH turnover, DTNB absorbance 412 nm; series mostly up to 35 µM

outcome, inactive:
Cc1noc(C)c1S(=O)(=O)Nc1ccc2c(c1)C(=O)N([C@@H](C)CO)C[C@@H](C)[C@@H](CN(C)Cc1ccc(Oc3ccccc3)cc1)O2
O=S(=O)(Nc1cccnc1)c1ccc(Oc2ccccc2)cc1
C[C@@H]1CN([C@H](C)CO)C(=O)c2ccccc2-c2ccccc2CO[C@@H]1CN(C)Cc1ccc(Oc2ccccc2)cc1
O=S(=O)(Nc1ccccn1)c1ccccc1
